Measurements as given in PubChem BioAssay (EPA / NIEHS).
Calls of active or inactive are those of the source. Rule for the calls: active = hit-call score of the fitted dose curve at least 0.9, where 1 is the maximum; inactive = score below 0.9.

What follows are compounds tested against Cellular tumor antigen p53 (Homo sapiens) (UniProt P04637) (assay: ATG_p53_CIS: Attagene CIS-FACTORIAL HepG2 Assay for human p53 Transcription Factor (AID 2282994)). Details: HepG2 p53 cis-element reporter, Attagene mRNA; actives raise or lower the signal.
Experimental: ATG_CIS is a cell-based, multiplexed-readout assay that uses HepG2, a human liver cell line, with measurements taken at 24 hours after chemical dosing in a 24-well plate.ATG_p53_CIS is one of 52 assay component(s) measured or calculated from the ATG_CIS assay. It is designed to make measurements of mRNA induction, a form of inducible reporter, as detected with fluorescence intensity signals by Reverse transcription polymerase chain reaction (RT-PCR) and Capillary electrophoresis technology.Data from the assay component ATG_p53_CIS was analyzed into 1 assay endpoint. This assay endpoint, ATG_p53_CIS, was analyzed with bidirectional fitting relative to DMSO as the negative control and baseline of activity. Using a type of inducible reporter, measures of mRNA for gain or loss-of-signal activity can be used to understand the reporter gene at the transcription factor-level as they relate to the gene TP53. Furthermore, this assay endpoint can be referred to as a primary readout, because this assay has produced multiple assay endpoints where this one serves a reporter gene function. To generalize the intended target to other relatable targets, this assay endpoint is annotated to the dna binding intended target family, where the subfamily is tumor suppressor.
Human liver HepG2 cells are transiently transfected with multiple reporter transcription units (MRTUs) in 6-well plates using FuGene 6 reagent (Roche; 3 ml FuGene/1 mg DNA). The MRTU constructs are regulated by a cis-regulating element (promoter). […] A major difference between the CIS and TRANS system is that in CIS activities of endogenous TFs are measured, whereas the TRANS assay evaluates changes in activities of exogenous, chimeric NR-Gal4 proteins. […] At the end of 24 hour incubation, total RNA was isolated using TriZol reagent (Invitrogen). The isolated RNA is then reverse-transcribed using oligo(dT) primer and Mo-MLV reverse transcriptase (Invitrogen) with DNAse I (Ambion) treatment for 30 min. The one-tenth of the produced cDNA was amplified by PCR using Taq DNA polymerase (Invitrogen) and two reporter sequence-specific primers. The PCR products were fluorescently labeled by primer extension with 6-arboxyfluorescein (6-FAM) 5'-labeled reporter sequence-specific primer (2 min at 95 C, 20 s at 68 C and 10 min at 72 C) and these products were digested with 5U of HpaI (New England Biolabs) for 2h at 37 C. The fragments were purified using Qiaquick PCR columns (Qiagen), analyzed on an ABI 3130xL genetic analyzer (Applied Biosystems) with peak positions identified by using a set of X-rhodamine (ROX)-labeled MapMarker1000 molecular weight standards (BioVentures). The raw capillary electrophoresis data was processed using Attagraph software (Attagene).

Sequence of Cellular tumor antigen p53 (Homo sapiens) (P04637 whole entry, looked up): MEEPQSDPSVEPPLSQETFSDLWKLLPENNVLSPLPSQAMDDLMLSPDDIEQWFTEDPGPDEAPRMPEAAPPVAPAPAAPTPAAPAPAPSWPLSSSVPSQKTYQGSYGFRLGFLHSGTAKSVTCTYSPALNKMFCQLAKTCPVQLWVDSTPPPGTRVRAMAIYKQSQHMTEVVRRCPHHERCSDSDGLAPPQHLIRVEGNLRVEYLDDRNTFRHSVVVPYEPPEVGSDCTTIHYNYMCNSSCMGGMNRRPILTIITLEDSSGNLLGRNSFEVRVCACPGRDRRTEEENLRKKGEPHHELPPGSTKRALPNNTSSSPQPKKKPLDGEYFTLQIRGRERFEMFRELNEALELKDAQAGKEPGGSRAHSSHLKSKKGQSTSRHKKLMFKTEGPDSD

Structure (SMILES) | outcome | AC50
O=[Si]=O | inactive | 
CC1=C(C)S(=O)(=O)CCS1(=O)=O |  | 130 µM (active)
O=C1O[C@H]([C@H](O)CO)C(O)=C1O | inactive | 
CCCCC(CC)CO (stereo not given) | inactive | 
OCC(CO)n1cnc(-c2ccc(F)cc2)c1-c1ccnc(Oc2ccccc2)n1 | inactive | 
CCc1cc(C2=C(C(=O)O)N(c3ccccc3C(F)(F)F)S(=O)(=O)c3ccccc32)cc2c1OCO2 | inactive | 
CN(C)C(=O)NC1(c2ccccc2)CCN(CCC[C@]2(c3ccc(Cl)c(Cl)c3)CCCN(C(=O)c3ccccc3)C2)CC1 | inactive | 
NCCOCCOCCN | inactive | 
CCCCCCCCCC[N+](C)(C)[O-] | inactive | 
CCCCCCCC(=O)OC | inactive | 
CCOCCOCCO | inactive | 
CCCCC(CC)COC(=O)CCCCCCCC(=O)OCC(CC)CCCC (stereo not given) | inactive | 
Nc1nc(Cl)nc2c1ncn2[C@H]1C[C@H](O)[C@@H](CO)O1 | inactive | 
CN(C)CCCN(C)CCCN(C)C | inactive | 
COC(=O)CCCC(=O)OC | inactive | 
CC(C)(O)c1ccc(CNC(=O)c2cccnc2Oc2ccc(F)cc2)cc1 | inactive | 
CC(=O)S[C@H](C(=O)N[C@H]1Cc2ccccc2[C@H]2CCC[C@@H](C(=O)O)N2C1=O)C(C)C | inactive | 
CCCC[C@H]1CN(CC2CCOCC2)C(=O)OC12CCN(C1(C)CCN(C(=O)c3c(C)ncnc3C)CC1)CC2 | inactive | 
O=C(O)CN(CC(=O)O)CC(=O)O | inactive | 
Cc1c(C)c2c(c(C)c1O)CCC(C)(COc1ccc(CC3SC(=O)NC3=O)cc1)O2 (stereo not given) | inactive | 

Structure (SMILES) | outcome | AC50
S=c1[nH]c2ccccc2s1 | inactive | 
CCCCC(CC)COP(=O)(OCC(CC)CCCC)OCC(CC)CCCC (stereo not given) | inactive | 
CN(C)C(=O)NC1(c2ccccc2)CCN(CC[C@@]2(c3ccc(F)c(F)c3)CN(C(=O)c3ccccc3)CCO2)CC1 |  | 100 µM (active)
Cc1cc(SC2=C(O)C[C@@](CCc3ccc(N)cc3)(C(C)C)OC2=O)c(C(C)(C)C)cc1CO | inactive | 
Oc1ccccc1O | inactive | 
COC(=O)[C@H]1[C@H]2C[C@@H]3c4[nH]c5cc(OC)ccc5c4CCN3C[C@H]2C[C@@H](OC(=O)c2cc(OC)c(OC)c(OC)c2)[C@@H]1OC |  | 22.9 µM (active)
c1ccc2occc2c1 | inactive | 
COC(=O)CCC(=O)OC | inactive | 
O=C(O)c1[nH]n(-c2ccc(S(=O)(=O)O)cc2)c(=O)c1N=Nc1ccc(S(=O)(=O)O)cc1 | inactive | 
O=C1OC(c2ccc(O)cc2)(c2ccc(O)cc2)c2ccccc21 | inactive | 
C=CCc1ccc(OC)c(OC)c1 | inactive | 
NC(=Nc1ccccc1)Nc1ccccc1 |  | 6.23 µM (active)
COc1ccc(OC(F)(F)F)cc1CN[C@H]1CCCN[C@H]1c1ccccc1 |  | 2.91 µM (active)
CCCCCCC(CCCCCCCCCCC(=O)OCC(COC(C)=O)OC(C)=O)OC(C)=O (stereo not given) | inactive | 
Oc1ccc(O)cc1 | inactive | 
CCc1nc(N)nc(N)c1-c1ccc(Cl)cc1 |  | 30.3 µM (active)
O=C1c2c(O)cccc2Cc2cccc(O)c21 | inactive | 
CCCCCCCCCCCCCCOS(=O)(=O)O | inactive | 
CC(C)(C)c1ccccc1 | inactive | 
Cc1cc(Cc2ccc(N)c(C)c2)ccc1N | inactive | 
